Compound activity deposited in PubChem BioAssay by several laboratories.
The list is not random: actives were taken first. Their share in the collection is about 3.7%.
UGM FP inh = inhibitors of M. tuberculosis UDP-galactopyranose mutase. AID 504406. purified UGM, fluorescence polarization probe displacement. P9WIQ1. inhibition, % at 10 µM. 320,000 tested, 0.06% active; in the data active = inhibition above about 10%, passing the limit was not always enough
Target sequence (P9WIQ1 whole entry, looked up): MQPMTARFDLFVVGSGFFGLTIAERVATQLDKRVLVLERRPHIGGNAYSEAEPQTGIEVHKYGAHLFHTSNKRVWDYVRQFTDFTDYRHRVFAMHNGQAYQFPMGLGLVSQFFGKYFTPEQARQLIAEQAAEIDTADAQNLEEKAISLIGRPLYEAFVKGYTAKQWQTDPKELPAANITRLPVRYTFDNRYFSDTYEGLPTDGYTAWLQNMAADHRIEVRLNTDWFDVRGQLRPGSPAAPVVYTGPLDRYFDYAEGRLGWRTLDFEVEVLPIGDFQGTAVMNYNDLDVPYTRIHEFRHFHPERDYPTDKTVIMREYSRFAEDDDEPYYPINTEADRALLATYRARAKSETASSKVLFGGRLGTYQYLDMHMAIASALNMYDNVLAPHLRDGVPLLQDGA
FadD28 FP inh = blocks FadD28 binding to the bisubstrate probe; fluorescence polarization; 360,000 tested, 0.22% active; inhibition, % at 12.5 µM; AID 588549; in the data active = inhibition above about 8.5%, passing the limit was not always enough
Mtb bLac sens = beta-lactam sensitization of Mtb H37Rv | M. tuberculosis H37Rv growth with meropenem, percent inhibition | inhibition, % at 25 µM | 330,000 tested, 0.27% active; call rule not given here;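 note: growth measured after seven days incubation then overnight dye step; 0% = bacteria only wells and 100% = bacteria with antibiotic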
GDH-TPI counter-1 = GDH-TPI coupled enzyme inhibition counter-screen; GDH-TPI coupled enzyme counterscreen, NADH absorbance; inhibition, % at 4.8 µM; 360,000 tested, 1.2% active; in the data active = inhibition above about 30%;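 note: 0% = DMSO wells and 100% = wells lacking the enzyme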
Rv3671c protease = inhibitors of M. tuberculosis serine protease Rv3671c; P9WHR9; inhibition, % at 5.96 µM; 320,000 tested, 0.048% active; AID 2606; in the data active = inhibition above about 38%;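 note: extracellular domain of Rv3671c used as enzyme; 0% = enzyme with DMSO and 100% = no enzyme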
FBA Mtb inh = inhibits M. tuberculosis FBA enzyme | AID 588726 | inhibition, % at 1 µM | purified M. tuberculosis FBA, fluorescence read-out | 360,000 tested, 2.3% active | P9WQA3;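 note: 0% = vehicle and 100% = reference inhibitor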
Mtb FBA inh conf = Mtb FBA inhibition, confirmed; 5,600 tested, 78% active; purified M. tuberculosis FBA, fluorescence read-out; AID 651616; inhibition, % at 1 µM; shares compounds with FBA Mtb inh;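 note: 0% = vehicle wells and 100% = reference inhibitor wells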
GDH-TPI counter-2 = counter-screen for M. tuberculosis FBA inhibitors: GDH-TPI coupled enzyme inhibition | shares compounds with FBA Mtb inh | inhibition, % at 1 µM | AID 652141 | GDH-TPI coupled enzyme counterscreen, fluorescence | 5,600 tested, 81% active; in the data active = inhibition above about 10%
* = called active by the depositor; / = no result shown; + = active, no number. Cut-off read from the data, not from the text of the source, unless noted: active = inhibition above about 27%; inactive = the rest.

SMILES	UGM FP inh	FadD28 FP inh	Mtb bLac sens	GDH-TPI counter-1	Rv3671c protease	FBA Mtb inh	Mtb FBA inh conf	GDH-TPI counter-2
COc1ccc(-c2cc3cc(OC)c(OC)cc3c(C)n2)cc1	-1.1	-1.3	85.1	-5.3	-3.3	47.0*	73.2*	55.0*
O=C(O)CCCN1C(=O)C2C3CCC(C3)C2C1=O (stereo not drawn)	/	-1.2	/	-10.2	/	-1.0	/	/
c1nc2sc3c(c2c2nnnn12)CCC3	1.4	-1.0	-4.3	1.9	2.7	35.8*	9.7	2.8
Cc1ccc(S(=O)(=O)N2CCN(C(=O)c3ccc(N4CCC(C)CC4)c([N+](=O)[O-])c3)CC2)cc1	/	-2.7	/	4.8	/	-1.5	/	/
O=C(CN1C(=O)NC2(CCCCC2)C1=O)Oc1ccc2c(C(F)(F)F)cc(=O)oc2c1	-6.1	-1.1	-5.5	6.5	11.9	31.2*	106.7*	70.5*
COc1ccccc1NOC(=O)CCOc1ccccc1	/	-0.6	/	3.4	/	0.1	/	/
Cc1cccn2c(=O)c(/C=C(\C#N)C(=O)NC3CCS(=O)(=O)C3)c(Oc3ccccc3Cl)nc12 (stereo not drawn)	-0.5	-3.5	4.4	6.8	-2.6	18.0	/	/
CCOc1ccc(-c2nc3n(c(=O)c2C#N)CCS3)cc1	-2.2	-3.1	3.5	15.8	2.2	32.0*	71.5*	61.8*
O=C1CC(c2ccc(O)cc2)Oc2cc(O)cc(O)c21 (stereo not drawn)	2.6	-4.1	-3.5	26.6	-19.8	-0.6	/	/
COc1ccc2ccc(=O)oc2c1CC(=O)C(C)C	/	-2.2	-3.7	13.9	-2.8	39.0*	26.5	17.6*
CC1(C)CC(=O)c2cc(OCC(=O)NCCCN3CCN(c4ccccc4F)CC3)ccc2O1	-0.9	-0.2	-8.4	12.6	1.4	15.2	/	/
COc1ccc(OCC(=O)NCc2cccnc2)cc1	4.2	-1.7	-0.5	6.8	2.5	-5.3	/	/
Cc1cc(=O)n2[nH]cc(C(=O)O)c2n1	-2.0	0.2	-6.7	8.1	-0.5	38.3*	178.1*	146.4*
CC1(C(=O)NS(=O)(=O)c2cccc(C#N)c2)CCN1C(=O)C/C=C/c1ccccc1 (stereo not drawn)	/	-1.5	/	15.9	/	3.0	/	/
CCCN(CC1CC1)C(=O)COC(=O)c1oc2ccc(OCC)cc2c1C	-4.9	-1.7	1.4	9.5	-4.4	41.9*	+	185.6*
O=S1(=O)CC(N2CCN(CC3CC3)CC2)CN1Cc1cn(Cc2ccccc2C(F)(F)F)nn1 (stereo not drawn)	/	-4.0	/	/	/	-2.7	/	/
CCOC(=O)C1=C(C(=O)OCC)c2ccc(OC)c(OC)c2C1	/	-2.3	/	9.6	/	6.8	/	/
Cc1ccc(C(=O)C=Cc2ccc3c(c2)OCO3)c(C)c1	/	-1.5	/	11.1	/	2.7	/	/
O=C([O-])c1ccc(-[n+]2c(-c3ccccc3)cc(-c3ccccc3)cc2-c2ccccc2)cc1	-0.1	1.5	73.3	21.0	4.7	7.2	/	/
Cn1c(=O)n(Cc2ccc(F)cc2)c(=O)c2c1nc1n2CCCN1C1CCCCC1	1.3	-3.2	99.6	1.2	3.5	29.2*	153.6*	147.3*
CCOC(=O)c1c(-c2ccc(C)cc2)cn2ccccc12	-1.4	-2.0	12.8	11.9	-8.8	88.8*	106.2*	79.5*
CCOC(=O)Cc1cc(=O)n2[nH]c(C)c(-c3ccccc3)c2n1	-1.3	-1.1	7.8	12.2	-28.6	38.9*	96.5*	77.4*
O=C(COc1ccc(S(=O)(=O)NC2CCCCC2)cc1)NCc1ccccn1	-2.2	-1.0	6.6	7.2	11.7	2.2	/	/
FC(F)(F)c1nc2nncn2c2c1CCCCC2	-1.1	-0.3	-4.6	12.2	-10.4	35.5*	133.2*	117.2*
COc1ccccc1-c1nc(-c2cccc(C)c2)no1	-2.8	-2.4	51.8	1.4	-1.8	81.1*	76.2*	53.6*
SMILES	UGM FP inh	FadD28 FP inh	Mtb bLac sens	GDH-TPI counter-1	Rv3671c protease	FBA Mtb inh	Mtb FBA inh conf	GDH-TPI counter-2
c1ccc(-c2cn3c(n2)-c2ccccc2C3)cc1	0.0	-3.4	0.1	-1.4	-5.6	47.7*	131.7*	105.9*
CCCS(=O)(=O)NC(=O)C1(C)CCN(C(=O)c2ccc(F)c(C)c2)C1 (stereo not drawn)	/	1.3	/	7.1	/	-0.8	/	/
Cc1cccc(C2Nc3ccccc3C(=O)N2CCc2ccccc2)n1 (stereo not drawn)	0.1	0.2	-4.2	18.4	-5.7	73.4*	+	+
Cc1ccc(-n2nc3c(c2NC(=O)/C=C\c2ccc4c(c2)OCO4)CSC3)c(C)c1	-0.4	-3.5	2.8	19.7	-22.4	2.8	/	/
CC12CCC(=O)C=C1CCC1C2CCC2(C)C1CC1C3C(=O)N(Cc4ccccc4)C(=O)C3CC(=O)C12 (stereo not drawn)	/	-2.1	/	6.9	/	0.7	/	/
Cn1cccc1/C=N\NC(=O)c1cncc(Br)c1	0.9	-3.3	32.9	25.8	-5.9	-0.7	/	/
O=C(O)c1ccc2c(=O)n3c(nc2c1)/C(=C/c1ccc(C(F)(F)F)cc1)CC3	2.0	/	2.0	27.6	3.3	27.8*	45.7*	33.5*
CCOC(=O)c1sc(NC(=O)c2ccc(OC)cc2)nc1C	-1.5	-3.2	-5.0	6.2	-5.3	5.2	/	/
CCCN(CCC)CCCNC(=O)c1cn(CCOC)c(=O)c2c1c1ccccc1n2C	-2.0	-2.2	/	20.1	-7.0	32.3*	118.4*	89.9*
Cc1nc(NCc2ccco2)c2c3c(sc2n1)CCC3	3.6	-2.8	32.8	-5.3	-6.3	4.3	/	/
O=C(O)c1cccc(N(CCO)CCO)c1	0.1	0.4	-4.9	1.3	2.8	38.7*	98.6*	75.3*
COc1ccc(-c2noc(C3CCCN(C(=O)c4cccc(C)c4)C3)n2)cc1 (stereo not drawn)	2.2	-4.4	2.3	-4.1	3.4	77.9*	115.1*	76.5*
COC(=O)c1ccc(C(=O)OC)c(NC(=O)CCC(=O)O)c1	-2.2	-1.1	-1.5	17.5	3.1	28.2*	32.5*	22.9*
Cc1ccc(C(=O)Nc2cccc(C(O)c3ccccc3)c2)cc1 (stereo not drawn)	1.2	-0.9	0.7	18.4	1.2	-3.6	/	/
COc1ccc(-c2nc3c(Cl)cc(C(F)(F)F)cn3c2Cc2ccc(C)cc2)cc1OC	/	-4.8	/	/	/	4.3	/	/
COc1cc(CCC(=O)OCC(=O)NCC2CCCCC2)cc(OC)c1OC	0.4	-0.4	6.4	0.0	-1.7	0.7	/	/
Cc1cccn2c(=O)c(C(=O)NC3CC(C)CC(C)(C)C3)c(O)nc12 (stereo not drawn)	6.2	-0.4	0.1	2.2	-2.1	-0.2	/	/
CCCCc1c(C)[nH]c2nc3ccccc3n2c1=O	0.0	1.0	4.4	7.1	-2.1	6.9	/	/
CCN(CC)CCN(C(=O)/C=C/c1cccs1)c1nc2ccc(F)cc2s1	0.7	-0.7	7.4	3.9	-8.1	1.6	/	/
CC(C)n1cnc2c(Nc3cccc(F)c3)nc(NCCO)nc21	-2.9	-0.4	-11.4	13.5	7.0	32.0*	109.3*	91.1*
